Measurements from PubChem BioAssay AID504894 (National Center for Advancing Translational Sciences (NCATS), 2011).
Out of some 330,000 compounds screened, fewer than 10 were called active. Calls come from the whole dose curve; as a rule, active = well fitted activation curve with a large enough effect; inconclusive = small, poorly fitted or top-dose-only effect, or another doubt; inactive = no such curve, though single readings can be large or run the other way. Only a sample is shown.

Experiment: Activators of T cell receptors: qHTS campaign
Conditions: primary human leukocytes, anti-CD3, IL-2 HTRF, 48 h; series mostly up to 9.22 µM
Text: Normally activation of naive T cells requires two signals. 1. A signal through the T cell receptor (TCR) which provides antigen specificity to the response. 2. Signals through co-stimulatory molecules, which are necessary for proliferation, survival and cytokine production. In the absence of co-stimulatory signals T cells are not effectively activated, and may even be rendered anergic or unresponsive to subsequent signaling. This lack of costimulation has been shown in multiple model systems to be a major factor in the limited strength and effectiveness of anti-tumor T cell responses. The goal of this project is to identify small molecule compounds that will stimulate T cell activation in the presence of TCR signaling but in the absence of co-stimulatory signals, thereby allowing activation of naive T cells in the absence of co-stimulation. Identification of such compounds would have clear experimental and clinical applications in instances where desirable antigen-specific immune responses are not generated due to a lack of co-stimulation, for example in the generation of anti-tumor responses. In collaboration between the National Cancer Institute and NIH Chemical Genomics Center, a high-throughput amenable screen was developed to discover small molecules that co-stimulate and activate human T cell receptors. The screen will be carried out using a novel homogeneous time resolved fluorescence energy transfer (HTRF) assay to measure production of the cytokine IL-2 by activated T cells and will be tested against the NIH Molecular Libraries Small Molecule Repository (MLSMR). NIH Chemical Genomics Center [NCGC] NIH Molecular Libraries Probe Centers Network [MLPCN] MLPCN Grant: MH090820-01 Assay Submitter (PI): Richard Hodes, National Cancer Institute, NIH
Primary human leukocytes are incubated with a-CD3 beads and compounds for 48 hr. The amount of secreted IL-2 is then assayed with a HTRF IL-2 kit. The presence of IL-2 cytokine captures the detection reagents and brings the a-IL-2-K and a-IL-2-d2 into close proximity. Upon excitation with 320nm light, the europium cryptate is capable of transferring energy to acceptor molecules within close proximity, resulting in acceptor molecule emission at 665nm.

Compound	outcome
COc1cccc(CC(=NO)c2cccc(OC)c2)c1	inactive
CC(NC(=O)c1ccccc1)C(=O)Nc1ccccc1 (centres undefined)	inactive
COc1cc(/C=C/CNC[C@H]2O[C@@H](n3cnc(C(N)=O)n3)[C@H](O)[C@@H]2O)ccc1O	inactive
COc1cc2c(cc1OC)C(Cc1cc(OC)c(OC)cc1[N+](=O)[O-])=NCC2	inactive
Cc1ccc(-c2csc(C(C#N)=C(O)CN3CCN(C(=O)c4ccco4)CC3)n2)cc1	inactive
CN(C)c1ccc(CSc2ccccc2)cc1	inactive
COc1cc(C(=O)CCc2ccc3c(c2)OCO3)cc(OC)c1OC	inactive
O=c1[nH]c2c(c(=O)n1-c1ccccc1)CCO2	inactive
CN(C(=O)c1cccc(NC(=O)Cc2ccc(NC(=O)C3CCCN(C(=O)C4CCCC4)C3)cc2)c1)C1CCC1 (centres undefined)	inactive
CC(=O)c1cccc(-c2ccc(CN3C(CC(C)C)C(=O)N(Cc4cn(CC5CCCCC5)nn4)CCS3(=O)=O)cc2)c1 (centres undefined)	inactive
N#CCc1c[nH]c2ccc([N+](=O)[O-])cc12	inactive
O=c1c2ccccc2ncn1CCc1ccncc1	inactive
COc1cccc2c1C(=O)c1c(O)c3c(c(O)c1C2=O)CC(O)(C(C)=NNC(=O)c1ccc(Cl)c(Cl)c1)CC3OC1CC(N)C(O)C(C)O1 (centres undefined)	inactive
O=c1ccn([C@@H]2O[C@H](CNS(=O)(=O)c3cc4ccccc4s3)[C@@H](O)[C@H]2O)c(=O)[nH]1	inactive
CCCCN1CC(COCc2ccccc2)OCCS1(=O)=O (centres undefined)	inactive
COc1ccc(OC)c(Cc2cnc3nc(N)nc(N)c3c2C)c1	inactive
CCC1([N+](=O)[O-])COC(c2ccc(C(C)C)cc2)OC1 (centres undefined)	inactive
CC1C(C)N(C(=O)CCl)c2ccccc2N1C(=O)CCl (centres undefined)	inactive
OCC(O)C1OCOC(C(O)CO)C1O (centres undefined)	inactive
CC1=CC(=NNS(=O)(=O)c2ccc([N+](=O)[O-])cc2)CC(C)(C)C1	inactive
C#CCOCCOCCOCCNc1nc(N2CCOCC2)nc(N2CCN(C(=O)[C@H](Cc3ccc(O)cc3)n3cc(CCO)nn3)CC2)n1	inactive
COc1ccc(Cl)cc1C=CC=Nc1ccc(S(N)(=O)=O)cc1	inactive

Compound	outcome
O=C(O)C(CCc1ccccn1)c1ccccc1 (centres undefined)	inactive
COc1ccc(C(=O)Nc2cccc(/C=C(/CCC(=O)O)c3nc4ccccc4s3)c2)cc1	inactive
O=[N+]([O-])c1ccc(NS(=O)(=O)c2ccccc2)c(Cl)c1	inactive
OC(COc1ccccc1)CN1CCN(c2cccc(Cl)c2)CC1 (centres undefined)	inactive
COc1cc2c(cc1CNC[C@H]1O[C@@H](n3cnc(C(N)=O)n3)[C@H](O)[C@@H]1O)OCO2	inactive
CCc1nnc(NC(=O)c2cc(S(=O)(=O)N3CCN(CC)CC3)ccc2Cl)s1	inactive
O=C(NNc1nc(N2CCCC2)nc(N2CCCC2)n1)c1ccccc1	inactive
Nc1ccc2[nH]c(=S)sc2c1	inactive
CCCC(O)(c1ccccc1)C(c1ccccc1)c1ccccn1 (centres undefined)	inactive
COc1ccc(Cl)cc1C=CC=NNC(=O)c1ccncc1	inactive
COc1cccc2oc(CCc3ccccc3)cc(=O)c12	inactive
Nc1ccc2c(c1)C(O)c1ccc(Cl)cc1-2 (centres undefined)	inactive
COc1ccc(CNCCCNCc2ccc(OC)c(OC)c2)cc1OC	inactive
O=S(=O)(Nc1ccc2ccccc2c1)N1CCCCC1	inactive
C[C@@H]1NS(=O)(=O)c2cc(Cl)ccc2O[C@@H]1c1ccccc1	inactive
O=[N+]([O-])c1ccc(COc2ccccc2CN2CCOCC2)cc1	inactive
Cc1nc2ccccc2c(C(=O)O)c1-c1ccccn1	inactive
O=C1NC(=O)C(CCc2ccccc2)(c2ccccc2)N1 (centres undefined)	inactive
O=c1oc2ccccc2c(=O)c2ccccc12	inactive
c1ccc(C(=NNc2nc3ccccc3s2)c2ccccn2)cc1	inactive
Cc1ccc(OCCNC(=O)c2cccc(S(=O)(=O)N3CCN(Cc4ccccc4)CC3)c2)cc1	inactive
O=C(NCCc1ccccc1)c1c[nH]c2ccc(F)cc2c1=O	inactive

Compound	outcome
CNN/C(N=Cc1ccc([N+](=O)[O-])s1)=N\S(=O)(=O)c1cc(C)c(Cl)cc1SCc1ccccc1	inactive
O=C1OC(Cc2ccccc2)C(c2ccccc2)C1=O (centres undefined)	inactive
COc1ccc(S(=O)(=O)N2CCc3ccccc32)cc1C(=O)Nc1cc(S(C)(=O)=O)ccc1Cl	inactive
CN(O)C(=S)c1ccccc1	inactive
CC(C)C[C@H]1CN([C@@H](CC(C)C)CN2CCC[C@@H]2CN2C(=O)C(=O)NC[C@@H]2Cc2ccccc2)C(=O)C(=O)N1CCc1ccccc1	inactive
COc1cc(C2c3cc4c(cc3C(O)C3COC(=O)C23)OCO4)cc(OC)c1OC (centres undefined)	inactive
Cc1cc(C)c(C=NNc2nc3c([nH]2)c(=O)n(C)c(=O)n3C)c(C)c1	inactive
C#CCOCCOCCOCCNc1nc(N2CCN(C(=O)Cn3cc(CCO)nn3)CC2)nc(N2CCN(C(=O)[C@H](CCCCN)n3cc(CCCC)nn3)CC2)n1	inactive
C[C@]12CCC(=O)C=C1C=CC1C2CC[C@@]2(C)C1CC[C@@]21CCC(=O)O1 (some centres undefined)	inactive
CC(=O)Nc1ccc(C(=O)Nc2cc(S(=O)(=O)N3CCOCC3)ccc2N2CCOCC2)cc1	inactive
C=CC(=O)Nc1ccc(Nc2ccnc(Nc3ccc(N4CCN(C)CC4)cc3)n2)cc1	inactive
Cc1ccc(C)c(S(=O)(=O)N(C)c2ccc(OC(=O)C3CCN(C(=O)c4ccc(F)cc4)CC3)cc2)c1	inactive
Cc1c(NS(=O)(=O)c2cccc(C(=O)Nc3ccc(SC(F)F)cc3)c2)c(=O)n(-c2ccccc2)n1C	inactive
C[C@@H]1ON(C)[C@H]2C[C@H]3c4cc(N5CCN(C)CC5)ccc4CCN3C(=O)[C@@H]12	inactive
Cc1onc(-c2c(F)cccc2Cl)c1C(=O)Nc1cccc(S(=O)(=O)N2CCCCC2)c1	inactive
O=C(CC1Sc2ccccc2NC1=O)NNc1ccc(Cl)c(Cl)c1 (centres undefined)	inactive
CCC(=O)N1CCc2cc(Br)c(S(=O)(=O)NCCN3CCCCC3CC)cc21 (centres undefined)	inactive
CC(C)Cn1cnc2c(SCc3ccc(Cl)cc3)nc(N)nc21	inactive
O=C1NCC(c2ccccc2)(c2ccccc2)C(=O)N1	inactive
COC[C@@H]1NS(=O)(=O)c2ccc(Br)cc2O[C@H]1c1ccccc1	inactive
